Source: PubChem BioAssay
ST2 IL33 inh = inhibitors of human ST2 (IL1RL1) binding to IL-33, primary screen, biochemical, AlphaLISA | inhibition, % for hits at 17 µM | Interleukin-1 receptor-like 1 (Homo sapiens), Q01638 | AlphaLISA ST2-Fc/biotin-IL-33 interaction, 1 h | 78,000 compounds, 2.3% hits; in the data active = inhibition above about 30%
Target sequence (Q01638 whole entry, looked up): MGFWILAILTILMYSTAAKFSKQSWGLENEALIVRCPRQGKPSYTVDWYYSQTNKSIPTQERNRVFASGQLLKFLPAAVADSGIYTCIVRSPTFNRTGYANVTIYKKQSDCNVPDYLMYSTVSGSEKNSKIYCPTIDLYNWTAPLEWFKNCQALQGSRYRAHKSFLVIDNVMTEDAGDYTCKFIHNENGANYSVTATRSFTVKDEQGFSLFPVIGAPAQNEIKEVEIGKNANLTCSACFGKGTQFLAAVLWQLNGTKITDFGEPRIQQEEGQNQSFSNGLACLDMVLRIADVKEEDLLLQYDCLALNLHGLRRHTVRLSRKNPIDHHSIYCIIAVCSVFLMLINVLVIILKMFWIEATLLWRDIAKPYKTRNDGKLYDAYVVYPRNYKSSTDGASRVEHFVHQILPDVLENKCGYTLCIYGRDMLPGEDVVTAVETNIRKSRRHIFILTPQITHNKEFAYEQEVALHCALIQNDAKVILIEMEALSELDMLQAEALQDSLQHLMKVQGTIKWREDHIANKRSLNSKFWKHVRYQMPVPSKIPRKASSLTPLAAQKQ
* marks the source's active call; other numbers are inactive results; i = inactive; ! = a repeat was not active. Many of the other results were omitted from the sample, so hits are more common in it than they were.

SMILES	ST2 IL33 inh
O=c1cc2oc3cc(O)c(O)cc3c(-c3ccccc3)c-2cc1O	36%*
COc1cc([N+](=O)[O-])ccc1NC(=O)C(C)(C)Oc1ccc(Cl)cc1	30%*
O=C1N=C(N2CCOCC2)S/C1=C/c1ccc(-c2ccccc2)o1	34%*
O=C(Cn1cnc2scc(-c3ccccc3)c2c1=O)Nc1ccccc1	i
COCCN1CCC(CN2CCC3(CCCN(C(=O)C4CCCC4)C3)C2)CC1 (configuration not stated)	i
COc1ccc(NC(=O)C(C)n2cccn2)cc1NC(=O)c1ccccc1 (configuration not stated)	i
Cn1c(=O)c2c(nc3n(CC(O)c4ccccc4)c(C45CC6CC(CC(C6)C4)C5)cn23)n(C)c1=O (configuration not stated)	i
O=C(CCS(=O)(=O)c1cc(Br)cc2c1N(C(=O)C1CC1)CC2)NC1CCCC1	i
CC[C@H]1CN(Cc2ccc(OC)cc2O)CC[C@H]1CC(=O)N(C)CC#N	i
Oc1ccc(N=Cc2nc(-c3ccccc3)oc2O)cc1	i
Cc1[nH]n(-c2ccccc2)c(=O)c1C=Nc1cc([N+](=O)[O-])cc([N+](=O)[O-])c1	i
CCSc1nc(-c2ccccc2)cc(C)c1C#N	i
O=C(COc1ccccc1)N1CCN(S(=O)(=O)c2ccc([N+](=O)[O-])cc2)CC1	i
COc1ccc(CCNc2oc(COc3ccccc3C)nc2C#N)cc1	38%*
COc1cccc(-c2cc3c(n(CC4CC4)c2=O)CCN(Cc2c(F)cccc2Cl)C3)c1OC	i
CC(=O)c1ccccc1-c1cccc(C(=O)NC(C)C)c1	i
COc1ccc(C(=O)N2CCCc3ccccc32)cc1	i
C=CCN(CC=C)C(=O)Cc1cccs1	i
Oc1ccc(-c2[nH]ncc2Oc2ccccc2)c(O)c1	i
CCc1nc(SCC(=O)N(C)Cc2n[nH]c3c2CCC3)n[nH]1	i
O=C1NC(=O)/C(=C/c2ccc(-c3cc([N+](=O)[O-])ccc3Cl)o2)S1	i
CNC(=O)C1CCN(Cc2ccc(C(=O)Nc3cc(F)ccc3C)cc2)C1 (configuration not stated)	i
COc1cc(C2NC(=O)CCC2[N+](=O)[O-])cc(Cl)c1O (configuration not stated)	i
COc1ccc(C2Nc3ccccc3-c3nnc(SC)nc3O2)cc1O (configuration not stated)	i
CC1CN(C(=O)c2cccc(F)c2)C(C)CN1C(=O)c1cccc(F)c1 (configuration not stated)	85%*
SMILES	ST2 IL33 inh
O=C1NN(c2cccc(Br)c2)C(=O)/C1=C\c1ccccc1	i
COc1ccccc1NC1=CC(=NS(=O)(=O)c2cccs2)c2ccccc2C1=O	90%*
COC(=O)C1C(=O)C2=C(CC1C)NC(C)=C(C(=O)OC(C)C)C2c1ccccc1C (configuration not stated)	i
Cc1ccc(C2C(C#N)=C(N)Oc3c2sc2ccccc32)o1 (configuration not stated)	39%*
COc1ccc2c(=O)c(-c3ccccc3Cl)c(C(F)(F)F)oc2c1	i
Cc1nccn1CCCC(=O)N1C[C@@H]2[C@@H]3CC[C@@H](C3)[C@@H]2C1	i
Cc1ccc(NC(=O)N2Cc3[nH]cnc3C[C@H]2c2nc(-c3ccc4ccccc4c3)no2)cc1	i
CC(C(=O)N1CCCC1)N1CC(c2cccnc2)C1 (configuration not stated)	i
COc1cccc(/C=C2/C=C(c3cc(OC)ccc3OC)OC2=O)c1	42%*
C=CCOc1ccc(/C=C2/SC(N3CCOCC3)=NC2=O)cc1	i
Cn1c(SCC(=O)NC2CCCCC2)nc2c([nH]c3ccccc32)c1=O	i
O=C(Cc1ccccc1)c1ccc(-c2ccn[nH]2)cc1	i
c1csc(C2=NN3C(C2)c2ccccc2OC32CCCC2)c1 (configuration not stated)	i
O=C(CN1CCN(Cc2cccc(Cl)c2)C1=O)NCCN1CCOCC1	i
COC(=O)CNC(=O)c1cccc(OC2CCN(C(=O)C3CC3)CC2)c1	i
Cc1cc(N2CCOCC2)nc(N2CCN(S(=O)(=O)c3ccc(Oc4ccccc4)cc3)CC2)n1	i
COc1cc(/C=C2\C(=O)Nc3ccc(Br)cc32)cc([N+](=O)[O-])c1O	31%*
O=C(Cc1cccs1)N1CCC(Cc2ccccc2)CC1	i
CCN(C)c1ccc(/C=C2/C(=O)NN(c3ccc(Cl)c(Cl)c3)C2=O)cc1	i
O=[N+]([O-])c1ccc(C2Nc3c(cccc3C(F)(F)F)C3C=CCC32)cc1 (configuration not stated)	i
COCCN1CCCC(O)(CNCc2ccccc2C(F)(F)F)C1=O (configuration not stated)	i
Cc1cnccc1NCCNC1CCN(CC(C)C)CC1	i
CC1=NN(c2cccc(Cl)c2)C(=O)/C1=C\c1ccco1	44%*
CN(CC(=O)NC1CCCc2ccccc21)S(=O)(=O)c1ccc2c(c1)CCC(=O)N2 (configuration not stated)	i
O=S(=O)(Nc1ccc(Br)cc1)c1ccc(Cl)s1	i
SMILES	ST2 IL33 inh
COc1ccc(Br)cc1CNC(=O)c1ccc2c(c1)ncn2C1CCCC1	i
CCCOc1ccc2oc(=O)c3c(c2c1)CCCN3C(=O)CN1CCCC(C(=O)OCC)C1 (configuration not stated)	i
O=c1oc2ccc(Br)cc2cc1-c1nnc(-c2ccccc2Br)o1	i
COc1ccccc1OC1CCN(C(=O)Cn2nnnc2CN(C)C(C)C)CC1	i
Cc1cccc(S(=O)(=O)N2CCSC2c2ccc(Br)cc2)c1 (configuration not stated)	i
COc1ccc(Cl)cc1NC(=O)c1cccs1	i
CCN(CC)CCN(C)Cc1cc(I)c(O)c(OC)c1	94%*
O=C1CCCC2=C1C(c1ccc(OCc3ccc([N+](=O)[O-])cc3)cc1)C1=C(CCCC1=O)N2	i
COc1ccc(C(O)=C2C(=O)C(=O)N(CCCN3CCOCC3)C2c2ccc(C)o2)cc1OC (configuration not stated)	i
COc1ccccc1N=c1sc(C2=c3ccccc3=NC2=O)c(O)n1-c1ccccc1OC	36%*
Oc1ccc(C2C=CCC2)cc1 (configuration not stated)	i
Cc1ccc(Cl)cc1NC(=O)c1c(Cl)cccc1Cl	i
COc1ccc(OC)c(N2C(=O)C3CCCCC3C2=O)c1 (configuration not stated)	i
CCc1cccc(NC(=O)CCC(=O)NC(C)c2ncn[nH]2)c1 (configuration not stated)	i
N#Cc1c(-n2ncnc2-c2ccc3c(c2)OCO3)sc2c1CCCCC2	35%*!
CCOC(=O)c1c(C)oc2ccc(OCc3ccc(Cl)cc3)cc12	i
Cc1nnsc1CNc1nc(-c2cccnc2)nc2c1cnn2C	i
CCCC(=O)N(c1ccc(Br)cc1)C1C=CS(=O)(=O)C1 (configuration not stated)	i
CSCCC(C(=O)O)N1C(=O)C2C3c4ccccc4C(c4ccccc43)C2C1=O (configuration not stated)	i
O=C1NC(=Nc2ccccc2Cl)S/C1=C/c1ccc([N+](=O)[O-])cc1	31%*
CC(=O)c1ccc(NC(=O)O[C@@H]2CO[C@H]3[C@@H]2OC[C@@H]3NC(=O)NC2CCCCC2)cc1	i
